Outcome and AC50 data for 16 compounds are collected here from PubChem BioAssay (EPA / NIEHS).

Records with an inconclusive call do not appear. Active and inactive are the calls of the source. How the source made its calls, unless noted: active means hit-call score of the fitted dose curve at least 0.9, where 1 is the maximum; inconclusive means response in the unintended direction; inactive means score below 0.9.

Assay [1] addresses Retinoic acid receptor RXR-alpha (Homo sapiens) (UniProt P19793). The assay can be described thus: TOX21_TR_RXR_BLA_Antagonist_Followup_ratio: Tox21 Thyroid Hormone Receptor beta Retinoid X Receptor alpha (RXRa) Antagonism Beta-lactamase (BLA) Follow-Up Assay, Ratio (AID 2283972). The gist of the method:
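Compounds were tested in triplicate at 11 concentrations on RXRa-bla HEK293T cells for 16 h. Substrate cleavage ratio, normalized to DMSO, gave the endpoint.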

Assay [2] is described as follows: TOX21_TR_RXR_BLA_Antagonist_Followup_viability: Viability Assessment in the Tox21 Thyroid Hormone Receptor beta Retinoid X Receptor alpha (RXRa) Antagonism Beta-lactamase (BLA) Follow-Up Assay (AID 2283979). The gist of the method: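 RXRa-UAS-bla HEK293T cells seeded 2,500/well in phenol red-free DMEM with 2% charcoal-stripped FBS, attached 5 h, then exposed to compounds at 11 concentrations in triplicate for 16 h at 37C/5% CO2. Viability read by CellTiter-Glo ATP luminescence; bidirectional fit versus DMSO.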

Assay [3] addresses Nucleoli Translocation, AR (gene 367) (UniProt P10275). The assay can be described thus: UPITT_HCI_U2OS_AR_TIF2_Nucleoli_Agonist: University of Pittsburgh U2OS Androgen Receptor-Transcriptional Intermediary Factor 2 (AR-TIF2) Agonism High Content Imaging Assay for Nucleoli Translocation (AID 2283998). The gist of the method:
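High-content images quantify nucleolar accumulation of RFP-fused AR in cells also expressing GFP-TIF2; the endpoint is fitted as signal gain versus DMSO controls across final concentrations of 0.195 to 50 uM.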

Assay [4] has the same target. Description: UPITT_HCI_U2OS_AR_TIF2_Nucleoli_Antagonist: University of Pittsburgh U2OS Androgen Receptor-Transcriptional Intermediary Factor 2 (AR-TIF2) Antagonism High Content Imaging Assay for Nucleoli Translocation (AID 2283997). Put shortly: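 U2OS cells expressing RFP-tagged human AR and GFP-tagged TIF2 were imaged by high-content fluorescence microscopy for red AR signal in the nucleolar region. Compounds were screened at 20 uM final (0.2% DMSO), with activity fitted relative to DHT as baseline.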

Assay [5] addresses Ratio of Nucleoli Translocation and Cytoplasm, AR (gene 367) (UniProt P10275). Description: UPITT_HCI_U2OS_AR_TIF2_Nucleoli_Cytoplasm_Ratio_Antagonist: University of Pittsburgh U2OS Androgen Receptor-Transcriptional Intermediary Factor 2 (AR-TIF2) Antagonism High Content Imaging Assay for Ratio of Nucleoli Translocation and Cytoplasm (AID 2283999).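 Further: antagonists lower the DHT-driven ratio of nucleolar to cytoplasmic red signal.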 Put shortly:
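U2OS cells expressing RFP-tagged human AR and GFP-tagged TIF2; compounds tested at 20 uM final (0.2% DMSO) in primary screen, 0.195–50 uM (0.5% DMSO) for concentration response. Readout: nucleolar-to-cytoplasmic red fluorescence ratio by high-content imaging, fitted relative to DHT.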

For assay [6] the target is unchanged. Description: UPITT_HCI_U2OS_AR_TIF2_Nucleoli_Cytoplasm_Ratio_Agonist: University of Pittsburgh U2OS Androgen Receptor-Transcriptional Intermediary Factor 2 (AR-TIF2) Agonism High Content Imaging Assay for Ratio of Nucleoli Translocation and Cytoplasm (AID 2284000).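 Further: hits raise the red nucleolar to cytoplasm ratio above vehicle.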 The gist of the method:
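U2OS cells expressing RFP-tagged human AR and GFP-tagged TIF2 were imaged by high-content fluorescence microscopy. The endpoint is the ratio of nucleolar to cytoplasmic red fluorescence, fitted for gain of signal relative to DMSO. Concentration-response spanned 0.195 to 50 uM final (0.5% DMSO).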

The nature of assay [7]: CCTE_Simmons_MITO_basal_resp_rate: CCTE's HepG2 Seahorse XF Respirometric Screening Assay at Basal Respiratory State, Simmons Lab (AID 2284001; active means hit-call score of the fitted dose curve at least 0.9, where 1 is the maximum; inactive means score below 0.9). To be noted: actives raise or lower the signal. Put shortly:
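HepG2 cells were given test chemicals at 7 concentrations, 125 nM to 100 uM final, and oxygen consumption rate was read every 6 min (3 min mix, 3 min measure) over 72 min. Basal-phase OCR was fitted bidirectionally against DMSO.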

The next assay concerns DIO1 (gene 1733). The assay can be described thus: CCTE_GLTED_hDIO1: CCTE's human Deiodinase 1 (DIO1) Inhibition Assay, Great Lakes Toxicology and Ecology Division (GLTED) Lab (AID 2283987).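 Further: isolated human DIO1 enzyme in a cell-free setup rather than cells; enzyme activity read as free iodide liberated from substrate via Sandell-Kolthoff colorimetry.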 Put shortly:
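Chemicals are tested on human DIO1 without cells for 3 h. Uninhibited enzyme frees iodide, which speeds cerium(IV) reduction by arsenic and is read by spectrophotometry.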

In general, AC50 refers to the concentration giving half of the maximal activity seen.

Chain of Ratio of Nucleoli Translocation and Cytoplasm, AR (gene 367) (P10275 whole entry, looked up): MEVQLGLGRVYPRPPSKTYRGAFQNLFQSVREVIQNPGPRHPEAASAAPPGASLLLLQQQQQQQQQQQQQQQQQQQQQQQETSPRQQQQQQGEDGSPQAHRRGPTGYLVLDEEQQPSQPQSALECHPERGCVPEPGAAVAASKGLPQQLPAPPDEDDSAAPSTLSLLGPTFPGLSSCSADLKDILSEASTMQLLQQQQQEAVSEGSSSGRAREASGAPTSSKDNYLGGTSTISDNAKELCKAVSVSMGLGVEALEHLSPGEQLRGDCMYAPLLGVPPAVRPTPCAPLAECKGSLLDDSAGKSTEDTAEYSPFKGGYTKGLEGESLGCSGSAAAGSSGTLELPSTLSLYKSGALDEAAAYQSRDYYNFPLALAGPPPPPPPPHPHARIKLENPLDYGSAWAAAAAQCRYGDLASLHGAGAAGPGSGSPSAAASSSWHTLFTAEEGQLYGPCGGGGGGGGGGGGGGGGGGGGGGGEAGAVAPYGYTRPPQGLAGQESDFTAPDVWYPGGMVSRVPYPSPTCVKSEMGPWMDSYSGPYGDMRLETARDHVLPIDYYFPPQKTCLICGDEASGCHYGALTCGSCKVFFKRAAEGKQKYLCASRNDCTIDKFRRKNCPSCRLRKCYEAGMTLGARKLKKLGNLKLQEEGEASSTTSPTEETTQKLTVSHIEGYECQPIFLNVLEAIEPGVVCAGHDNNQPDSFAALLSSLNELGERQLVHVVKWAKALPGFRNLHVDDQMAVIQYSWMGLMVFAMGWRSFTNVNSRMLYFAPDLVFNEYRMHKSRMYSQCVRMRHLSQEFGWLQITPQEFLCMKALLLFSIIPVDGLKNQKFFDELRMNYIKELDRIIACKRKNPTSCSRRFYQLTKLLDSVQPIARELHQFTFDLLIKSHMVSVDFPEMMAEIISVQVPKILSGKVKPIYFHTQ
Chain of Nucleoli Translocation, AR (gene 367) (P10275 whole entry, looked up, the tested form may be a part): as the sequence (P10275 whole entry, looked up) above
Chain of Retinoic acid receptor RXR-alpha (Homo sapiens) (P19793 whole entry, looked up): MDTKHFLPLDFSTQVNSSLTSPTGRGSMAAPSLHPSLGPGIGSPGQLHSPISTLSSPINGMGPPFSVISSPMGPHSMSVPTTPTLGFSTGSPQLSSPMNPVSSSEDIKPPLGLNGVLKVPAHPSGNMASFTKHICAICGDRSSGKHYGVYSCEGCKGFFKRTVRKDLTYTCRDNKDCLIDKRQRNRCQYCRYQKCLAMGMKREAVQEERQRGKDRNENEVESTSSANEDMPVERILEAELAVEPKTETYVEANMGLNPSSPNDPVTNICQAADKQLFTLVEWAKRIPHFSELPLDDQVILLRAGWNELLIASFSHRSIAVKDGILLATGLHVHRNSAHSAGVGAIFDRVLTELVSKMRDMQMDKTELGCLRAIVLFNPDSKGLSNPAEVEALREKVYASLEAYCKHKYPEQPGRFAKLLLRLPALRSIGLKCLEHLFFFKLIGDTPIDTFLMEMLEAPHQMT

As for `COC(=O)Nc1nc2ccccc2[nH]1`, the outcome in assay [1], in assay [2] and in assay [3] was inactive.

For `CC(C)N(Cc1ccccc1)C(=O)C(C)(C)C`, the outcome in assay [4], in assay [5] and in assay [6] was inactive. For the same compound, in assay [7], the AC50 was 35.6 µM (active).

Turning to `Cc1cc(N=Nc2ccccc2C)ccc1N`, the AC50 is 26.1 µM (active) in assay [4], 77.9 µM (active) in assay [3], 84.9 µM (active) in assay [6] and 25 µM (active) in assay [7]. Further, the outcome in assay [5] was inactive.

With `Nc1ccc([N+](=O)[O-])cc1`, the call in assay [4] and in assay [6] was inactive.

As to `CC(C)COC(=O)c1ccccc1C(=O)OCC(C)C`, the AC50 in assay [7] is 56.3 µM (active).

Consider `CC(C)(C)C(O)(CCc1ccc(Cl)cc1)Cn1cncn1` (centres undefined), for which the AC50 in assay [7] was 39.6 µM (active).

On to `Nc1ccc(N=Nc2ccccc2)cc1`, for which the outcome in assay [7] was inactive.

`CC(C)(O)c1cnn2c(-c3ccc(F)c(-c4c(F)cccc4C#N)c3)cnc2n1`: the result in assay [4], in assay [3] and in assay [6] was inactive.

Regarding `CCOC(=O)[C@]1(c2ccccc2)Oc2ccccc2[C@@H]1N`, the AC50 in assay [7] was 43.2 µM (active).

Regarding `CO[C@@H]1[C@H](OC(=O)NC(=O)CCl)CC[C@]2(CO2)[C@H]1[C@@]1(C)O[C@@H]1CC=C(C)C`, the AC50 with DIO1 (gene 1733) is 17.8 µM (active). For the same compound, the compound was classed as inactive in assay [4], in assay [3], in assay [5] and in assay [6].

Consider `CC(C)(OOC(C)(C)c1ccccc1)c1ccccc1`, for which, in assay [4], the AC50 is 38.5 µM (active). The result in assay [5] and in assay [6] was inactive.

`Nc1ccc(Cl)cc1N`: the call in assay [4], in assay [3], in assay [5] and in assay [6] was inactive.

Turning to `COP(=S)(OC)SCN1C(=O)c2ccccc2C1=O`, the AC50 in the assay on DIO1 (gene 1733) was 50.9 µM (active).

Take `CCC(C)c1ccc(O)cc1` (centres undefined): the AC50 in assay [7] is 44.3 µM (active).

As to `CN(C)[C@@H]1C(=O)C(C(N)=O)=C(O)[C@@]2(O)C(=O)C3=C(O)c4c(O)cccc4[C@@](C)(O)[C@H]3C[C@@H]12`, the AC50 in the assay with DIO1 (gene 1733) is 56.9 µM (active).

As to `CCCCC(CC)COC(=O)c1ccc(C(=O)OCC(CC)CCCC)c(C(=O)OCC(CC)CCCC)c1` (centres undefined), the compound was classed as inactive in assay [4], in assay [5] and in assay [6].
